Most compounds without a hit are left out; they make up all but 27% or so of the library.
CYP2C19 inhib: human CYP2C19 inhibition. P33261. CYP2C19 Supersomes, luciferin-H EGE luminescence, 30 min. inhibition, % at 5 µM. actives 21% (n = 96,000);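 active = CYP2C19 inhibition above a set limit at 5 µM in the primary screen, cut at about 50% in these data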
CYP2C9 inhib: human CYP2C9 inhibition; CYP2C9 Supersomes, luciferin-H conversion, luminescence; inhibition, % at 5 µM; actives 20% (n = 96,000);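 active = blocking of liver enzyme CYP2C9 beyond about 50% at 5 µM, limit read from the data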
Target sequence (P11712 whole entry, looked up): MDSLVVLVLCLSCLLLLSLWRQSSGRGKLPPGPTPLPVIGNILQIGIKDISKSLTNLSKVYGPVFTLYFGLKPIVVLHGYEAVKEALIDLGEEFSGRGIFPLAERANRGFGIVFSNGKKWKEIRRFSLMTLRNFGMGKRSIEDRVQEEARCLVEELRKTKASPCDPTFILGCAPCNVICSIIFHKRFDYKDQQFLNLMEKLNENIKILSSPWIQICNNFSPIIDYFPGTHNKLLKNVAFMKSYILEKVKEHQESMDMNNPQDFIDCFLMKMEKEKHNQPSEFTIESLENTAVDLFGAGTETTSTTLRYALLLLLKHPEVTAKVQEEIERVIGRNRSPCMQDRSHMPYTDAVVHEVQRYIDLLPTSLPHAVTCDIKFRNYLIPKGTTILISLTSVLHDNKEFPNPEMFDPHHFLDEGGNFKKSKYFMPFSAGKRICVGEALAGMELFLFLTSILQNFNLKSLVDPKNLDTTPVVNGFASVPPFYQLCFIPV
CYP2C9 activ: CYP2C9 (human) activation | P11712 | recombinant CYP2C9, luciferin-H conversion, luminescence; hits give high values; factor 1 = untreated enzyme, 0 = blocked | activation factor at 5 µM | actives 1.4% (n = 96,000) | AID 1024;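 active = activation factor of 2 or more for CYP2C9 at a 5 µM dose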
Cav32 inh: inhibitors of human Cav3.2 T-type calcium channel; O95180; Cav3.2-expressing cells, Fluo-4 calcium fluorescence FDSS; hits give low values; B-score at 10 µM; actives 4% (n = 100,000); AID 449739;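 active = single-dose well whose peak fluorescence ratio is a statistical outlier from its plate by either plate-standardised score or position-corrected B-score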
CYP2C19 activ: cytochrome P450 2C19 (human) activation. P33261. recombinant CYP2C19, luciferin-H EGE luminescence; hits give high values; 0 = fully inhibited enzyme, 1 = untreated enzyme. activation factor at 5 µM. 96,000 tested, under 10 active;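 active = activation factor of at least 2 at 5 µM in the primary screen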
Large screens that a line does not name were inactive.

CCSc1nc2c(cnn2-c2ccc(C)c(C)c2)c(=O)[nH]1	none
COCCSc1ccccc1C(=O)NCc1ccc(S(N)(=O)=O)cc1	none
CCn1c(SCC(=O)c2cc(OC)ccc2OC)nnc1C1CC1	CYP2C19 inhib 94
O=C(Nc1ccc(Br)cc1)c1cccnc1N1CCCCC1	CYP2C9 inhib 85.5
CN1CCN(CC(=O)O)CC1	CYP2C9 inhib 54
CCS(=O)(=O)c1ccc2c(c1)N(S(C)(=O)=O)CC(C(=O)NCc1ccccc1OC)O2 (centres undefined)	CYP2C9 inhib 62
CCN(CC)c1ncnc2ccc(Br)cc12	none
O=C(c1ccc(F)cc1)C1CCN(C(=O)N2CCOCC2)CC1	none
O=C(Nc1ccccc1C(=O)NCCCn1ccnc1)c1ccccc1	CYP2C19 inhib 84, CYP2C9 inhib 96
COc1ccc(-c2nn(-c3ccccc3)cc2C(=O)NCCCn2ccnc2)cc1	CYP2C19 inhib 96, CYP2C9 inhib 98
O=C1CN(C(=O)COC(=O)C2=COCCO2)c2ccccc2N1	none
CCCSc1nn2c(=O)c3ccccc3nc2s1	CYP2C19 inhib 79
CCC(=O)N1CCCc2cc(S(=O)(=O)N3CCCc4ccccc43)ccc21	none
CC(NC(=O)COc1ccc(Oc2ccccc2)cc1)C(=O)O (centres undefined)	none
N#Cc1c(NC(=O)c2cccnc2)sc2c1CCC2	none
CC(C)[C@@H]1NC(=O)c2cc([N+](=O)[O-])cc(F)c2NCCC[C@@H](C(N)=O)NC(=O)[C@H](CO)NC1=O	none (no result: CYP2C19 inhib, CYP2C9 inhib, CYP2C9 activ, CYP2C19 activ)
CC(=O)Nc1cccc(C(=O)OCc2ccccc2)c1	CYP2C19 inhib 98
Cc1cc(C(=O)CSc2nnc3c(Cl)cc(Cl)cn23)c(C)n1C	none
O=C(Cn1nc(Cc2cccnc2)c2ccccc2c1=O)Nc1ccc2c(c1)OCO2	none
O=S(=O)(Nc1ncnc2c1oc1ccccc12)c1ccc(Cl)s1	CYP2C19 inhib 61, CYP2C9 inhib 92
O=C(O/N=C1\CCCc2ccccc21)c1ccc(F)cc1	none
O=C(Nc1cccc(C(F)(F)F)c1)c1ccco1	none
CCCCN(C)CCCNC(=O)CC1Oc2ccccc2NC1=O (centres undefined)	none
Cc1ccc(S(=O)(=O)NC(CC(=O)NCC2CCCO2)c2ccco2)cc1 (centres undefined)	none
CCOC(=O)c1[nH]c2cc3c(cc2c1NC(=O)CN1CCc2ccccc2C1)OCO3	CYP2C19 inhib 68, CYP2C9 inhib 55 (no result: Cav32 inh)
CCOC(=O)c1ccc(OCc2c(C)noc2C)cc1	CYP2C19 inhib 75, CYP2C9 inhib 79
COc1ccc(NS(=O)(=O)c2cc(C)ccc2OC)cc1OC	CYP2C19 inhib 82 (no result: Cav32 inh)
CCCS(=O)(=O)N1CCN(S(=O)(=O)c2ccccc2)CC1	CYP2C19 inhib 61, CYP2C9 inhib 56
Cc1ccc(NC(=O)C2CCCN2S(=O)(=O)c2ccc(F)cc2)c(C)c1 (centres undefined)	none
CCOc1ccccc1N(CC(=O)Nc1cc(OC)ccc1OC)S(C)(=O)=O	CYP2C19 inhib 96, CYP2C9 inhib 84
O=C(NCC1CCCO1)c1ccc(CS(=O)(=O)Cc2ccc(F)cc2)o1 (centres undefined)	none
COCCCNC(=O)c1c(N)n(/N=C/c2cccs2)c2nc3ccccc3nc12	CYP2C9 inhib 67.2
CCOC(=O)c1c(-c2ccc(C)o2)csc1NC(=O)CSc1nnnn1-c1ccccc1	CYP2C19 inhib 80, CYP2C9 inhib 96
CCCNC(=O)C1CC(c2ccc(C(F)(F)F)cc2)=NO1 (centres undefined)	none (no result: CYP2C19 inhib, CYP2C9 inhib, CYP2C9 activ, CYP2C19 activ)
Fc1ccc(CSc2nc3ncccc3[nH]2)cc1	CYP2C19 inhib 82, CYP2C9 inhib 51 (no result: Cav32 inh)
O=S(=O)(c1cnc[nH]1)N1CCN(c2ccccc2)CC1	CYP2C19 inhib 64
O=c1c2ccccc2ncn1CCCSc1ccccc1	CYP2C19 inhib 78
O=C(Cc1ccccc1)NCC1CCCO1 (centres undefined)	none
CC(C)=C1C2C=CC1C(C(=O)Nc1cccc(C)c1)C2C(=O)O (centres undefined)	none
Cc1ccc(S(=O)(=O)N2CCN(S(=O)(=O)c3ccc(C)cc3)C2)cc1	CYP2C9 inhib 68
CCN(CC)c1ccc(NC(=O)/C=C/c2cc(Br)ccc2OC)cc1	CYP2C9 activ 2.2 (no result: Cav32 inh)
O=C(NCCc1ccccc1F)C1CCCN1S(=O)(=O)c1ccc2ccccc2c1 (centres undefined)	none (no result: CYP2C19 inhib, CYP2C9 inhib, CYP2C9 activ, CYP2C19 activ)
O=C(O)c1ccccc1S(=O)(=O)NCC(O)COc1ccc(Br)cc1 (centres undefined)	none
Cn1c(=O)c2cc(S(=O)(=O)Nc3ccc4c(c3)OCO4)ccc2n(C)c1=O	CYP2C19 inhib 84, CYP2C9 inhib 85
COc1cc(-c2cc(N)n(S(=O)(=O)c3ccccc3)n2)cc(OC)c1OC	CYP2C19 inhib 96, CYP2C9 inhib 98
COC(=O)[C@H]1[C@@H](C)N(CCc2cc(OC)c(OC)c(OC)c2)C(=O)N[C@H]1c1ccccc1	none (no result: CYP2C19 inhib, CYP2C9 inhib, CYP2C9 activ, CYP2C19 activ)
CCOC(=O)C(=O)Nc1ccc(S(=O)(=O)N2CCOCC2)cc1OC	none
CCOc1ccc(NC(=O)C(C)O)c(NS(=O)(=O)c2ccc(CCNC(C)=O)cc2)c1 (centres undefined)	none
CCOC(=O)C1CCCN(Cc2c(F)cccc2Cl)C1 (centres undefined)	CYP2C19 inhib 62
COc1ccc(NC(C)=O)cc1NC(=O)CN1CCN(CC(=O)Nc2ccccc2Cl)CC1	none
COCCN(CCOC)Cc1cc(=O)oc2cc3c(cc12)CCC3	CYP2C19 inhib 77
O=C(NCCO)c1ccc2[nH]c3ccccc3c2c1	CYP2C19 inhib 91
CCOC(=O)c1c(-c2cccs2)csc1NC(=O)CN1CC(C)OC(C)C1 (centres undefined)	CYP2C9 inhib 69
COc1cc(-c2noc(CCCC(=O)NC3CCCCC3)n2)cc(OC)c1OC	CYP2C19 inhib 66
CC1=C(C(=O)N(C)C)C(c2cccc(Cl)c2)NC(=O)N1 (centres undefined)	none
Cc1nn(C(=O)c2ccccc2)c2c1C(=O)CC(C)(C)C2	CYP2C19 inhib 79.6, CYP2C9 inhib 69.0
CCCCCCN1CC(O)=C(c2nc3ccccc3[nH]2)C1=N	CYP2C19 inhib 59, CYP2C9 inhib 90
COC(=O)c1cccc(COC(=O)c2ccc(CS(=O)(=O)c3ccc(C)cc3)cc2)c1	CYP2C9 inhib 77
CN1C(C(=O)NCc2ccc(OC(F)(F)F)cc2)CC2Cn3c(nc4cc5ccccc5cc43)C21 (centres undefined)	none (no result: CYP2C19 inhib, CYP2C9 inhib, CYP2C9 activ, CYP2C19 activ)
CCOC(=O)c1nnc(-c2cccs2)nc1Oc1ccccc1C(=O)OC	CYP2C19 inhib 83, CYP2C9 inhib 95
CCCCNCC(=O)Nc1sc(C)c(C)c1C(=O)OCC	none (no result: CYP2C19 inhib, CYP2C9 inhib, CYP2C9 activ, CYP2C19 activ)
Cc1cccc(C)c1C(=O)N[C@@H](Cc1ccccc1)C(=O)O	none (no result: CYP2C19 inhib, CYP2C9 inhib, CYP2C9 activ, CYP2C19 activ)
O=C(Nc1ccc2c(c1)OCO2)c1ccc(S(=O)(=O)NCC2CCCO2)cc1 (centres undefined)	none (no result: Cav32 inh)
CC(C)CCNC(=O)C1CCC(=O)N1C(C)C (centres undefined)	none
Cc1ccc(S(=O)(=O)N2CCN(C(=O)Cc3ccccc3)CC2)cc1	CYP2C19 inhib 64

Screening results as filed in PubChem BioAssay.
